Read-out in assay [1]: urokinase plasminogen activator (uPA), PLAU (gene 5328)
In words: BSK_KF3CT_uPA: BioMAP Diversity Plus: KF3CT Assay for urokinase plasminogen activator (uPA) Biomarker Activity (AID 2283075). Particulars: primary human keratinocytes with fibroblasts; actives raise or lower the signal. The gist of the method: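 ELISA read-out of uPA 24 h after dosing human skin keratinocytes co-cultured with foreskin fibroblasts. Signal change fitted both ways relative to DMSO; sulforhodamine B on parallel cultures marks overt cytotoxicity.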

Read-out in assay [2]: CD40, CD40 (gene 958)
In words: BSK_LPS_CD40: BioMAP Diversity Plus: LPS Assay for CD40 Biomarker Activity (AID 2283076). Particulars: primary human HUVEC with PBMC; actives raise or lower the signal. In outline:
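Primary human umbilical vein endothelial cells co-cultured with peripheral blood mononuclear cells, LPS-stimulated, were dosed with chemical and read 24 h later. CD40 levels were measured by ELISA and fitted bidirectionally against DMSO as negative control and baseline.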

Read-out in assay [3]: E-selectin (Homo sapiens) (UniProt P16581)
In words: BSK_LPS_Eselectin: BioMAP Diversity Plus: LPS Assay for Eselectin Biomarker Activity (AID 2283077). Particulars: primary human HUVEC with PBMC; actives raise or lower the signal. The gist of the method:
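Human umbilical vein endothelial cells co-cultured with peripheral blood mononuclear cells under LPS stimulation; E-selectin measured by ELISA 24 h after chemical dosing. Activity fitted bidirectionally against DMSO as negative control and baseline.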

Read-out in assay [4]: Interleukin-8 (IL8), CXCL8 (gene 3576)
In words: BSK_LPS_IL8: BioMAP Diversity Plus: LPS Assay for Interleukin-8 (IL8) Biomarker Activity (AID 2283078). The conditions noted are these: primary human HUVEC with PBMC; actives raise or lower the signal. The gist of the method: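 Human umbilical vein endothelial cells co-cultured with PBMC were stimulated with LPS; IL-8 levels were measured by ELISA 24 h after chemical dosing. Activity was fitted bidirectionally against DMSO as negative control and baseline.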

Assay [5] in a line: BSK_LPS_SRB: Viability Assessment in the BioMAP Diversity Plus: LPS Assay (AID 2283079).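 Further: total protein by sulforhodamine B absorbance as a cytotoxicity measure; measured one day after compound addition.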 The conditions noted are these: primary human HUVEC with PBMC. In outline:
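Human umbilical vein endothelial cells co-cultured with PBMC (LPS system) were dosed for 24 h. Total protein was stained with 0.1% sulforhodamine B after 10% TCA fixation, read at 560 nm, and fitted bidirectionally against DMSO baseline.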

Read-out in assay [6]: Interleukin-1 alpha (IL1a), IL1A (gene 3552)
In words: BSK_LPS_IL1a: BioMAP Diversity Plus: LPS Assay for Interleukin-1 alpha (IL1a) Biomarker Activity (AID 2283080). Particulars: primary human HUVEC with PBMC; actives raise or lower the signal. The gist of the method: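 Human umbilical vein endothelial cells co-cultured with peripheral blood mononuclear cells were LPS-stimulated and exposed to test chemicals for 24 h. IL-1 alpha was quantified by ELISA, with bidirectional curve fitting against DMSO as the negative control and baseline.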

Read-out in assay [7]: Monocyte Chemoattractant Protein-1 (MCP1), CCL2 (gene 6347)
In words: BSK_LPS_MCP1: BioMAP Diversity Plus: LPS Assay for Monocyte Chemoattractant Protein-1 (MCP1) Biomarker Activity (AID 2283081).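 On AC50: co-culture stimulated with LPS; secreted MCP-1 protein quantified by ELISA in culture supernatant.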 The conditions noted are these: primary human HUVEC with PBMC; actives raise or lower the signal. The gist of the method:
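HUVEC plus PBMC co-culture (human primary cells, LPS system) exposed to test chemical for 24 h; MCP-1 measured by ELISA. Bidirectional curve fitting against DMSO baseline; parallel SRB total-protein staining flags overt cytotoxicity.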

A short description of assay [8]: BSK_LPS_PGE2: BioMAP Diversity Plus: LPS Assay for Prostaglandin E2 (PGE2) Biomarker Activity (AID 2283082). Particulars: primary human HUVEC with PBMC; actives raise or lower the signal. In outline:
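Primary human endothelial cells and blood mononuclear cells, co-cultured with LPS, receive test chemical; PGE2 ELISA follows at 24 h, with SRB-stained parallel cultures flagging cytotoxicity.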

Read-out in assay [9]: Macrophage colony-stimulating factor (MCSF), CSF1 (gene 1435)
In words: BSK_LPS_MCSF: BioMAP Diversity Plus: LPS Assay for Macrophage colony-stimulating factor (MCSF) Biomarker Activity (AID 2283083). Particulars: primary human HUVEC with PBMC; actives raise or lower the signal. In outline:
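Human umbilical vein endothelial cells co-cultured with peripheral blood mononuclear cells were exposed to compound for 24 h. M-CSF levels were measured by ELISA, and bidirectional curve fitting used DMSO as the negative control and baseline.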

Read-out in assay [10]: Tissue Factor, F3 (gene 2152)
Description: BSK_LPS_TissueFactor: BioMAP Diversity Plus: LPS Assay for Tissue Factor Biomarker Activity (AID 2283084). Particulars: primary human HUVEC with PBMC; actives raise or lower the signal. In outline: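 Human umbilical vein endothelial cells co-cultured with peripheral blood mononuclear cells were dosed and stimulated with LPS. Cell-surface CD142 was quantified by ELISA at 24 h. Activity was fitted bidirectionally against DMSO baseline.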

Read-out in assay [11]: Tumor necrosis factor (Homo sapiens) (UniProt P01375)
In words: BSK_LPS_TNFa: BioMAP Diversity Plus: LPS Assay for Tumour Necrosis Factor alpha (TNFa) Biomarker Activity (AID 2283085).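 On AC50: TNFa protein level quantified by ELISA in the co-culture.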 The conditions noted are these: primary human HUVEC with PBMC; actives raise or lower the signal. The gist of the method:
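ELISA-based TNFa endpoint in a human endothelial–PBMC co-culture sampled 24 h post-exposure. Curves were fitted in both directions using DMSO as baseline of activity.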

Read-out in assay [12]: Vascular cell adhesion molecule 1 (VCAM1), VCAM1 (gene 7412)
In words: BSK_LPS_VCAM1: BioMAP Diversity Plus: LPS Assay for Vascular cell adhesion molecule 1 (VCAM1) Biomarker Activity (AID 2283086). Particulars: primary human HUVEC with PBMC; actives raise or lower the signal. In outline:
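Measured by ELISA: VCAM-1 in LPS-activated HUVEC/PBMC co-cultures 24 h after treatment. Values reflect bidirectional fitting with DMSO as baseline.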

Read-out in the next assay: CD38, CD38 (gene 952)
Description: BSK_SAg_CD38: BioMAP Diversity Plus: SAg Assay for CD38 Biomarker Activity (AID 2283087). Particulars: primary human HUVEC with PBMC; actives raise or lower the signal. The gist of the method:
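Measures CD38 on a human endothelial/PBMC co-culture driven by SEB and TSST-1, 24 h after compound exposure, using ELISA with fluorescence detection; DMSO defines baseline for bidirectional curve fitting.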

Read-out in assay [13]: CD40, CD40 (gene 958)
Description: BSK_SAg_CD40: BioMAP Diversity Plus: SAg Assay for CD40 Biomarker Activity (AID 2283088). Particulars: primary human HUVEC with PBMC; actives raise or lower the signal. In outline: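 Human umbilical vein endothelial cells co-cultured with PBMC; CD40 levels measured by ELISA with fluorescence read-out 24 h after chemical dosing. Gain or loss of signal fitted bidirectionally against DMSO baseline.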

Read-out in assay [14]: Monocyte Chemoattractant Protein-1 (MCP1), CCL2 (gene 6347)
In words: BSK_SAg_MCP1: BioMAP Diversity Plus: SAg Assay for Monocyte Chemoattractant Protein-1 (MCP1) Biomarker Activity (AID 2283090). The conditions noted are these: primary human HUVEC with PBMC; actives raise or lower the signal. The gist of the method: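 Values derive from bidirectional fitting of ELISA-measured MCP1 against DMSO controls. Readings were taken 24 h after dosing human vascular endothelial cells co-cultured with peripheral blood mononuclear cells under superantigen stimulation.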

Read-out in assay [15]: E-selectin (Homo sapiens) (UniProt P16581)
Description: BSK_SAg_Eselectin: BioMAP Diversity Plus: SAg Assay for Eselectin Biomarker Activity (AID 2283091). The conditions noted are these: primary human HUVEC with PBMC; actives raise or lower the signal. The gist of the method:
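HUVEC co-cultured with PBMC, compound dosed then read at 24 h; E-selectin measured by ELISA. Activity fitted bidirectionally against DMSO as negative control and baseline.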

Read-out in assay [16]: Monokine induced gamma interferon (MIG), CXCL9 (gene 4283)
Description: BSK_SAg_MIG: BioMAP Diversity Plus: SAg Assay for Monokine induced gamma interferon (MIG) Biomarker Activity (AID 2283092). The conditions noted are these: primary human HUVEC with PBMC; actives raise or lower the signal. The gist of the method: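 HUVEC plus human PBMC co-culture, chemicals dosed and MIG (CXCL9) quantified by ELISA at 24 h. Bidirectional curve fitting against DMSO as negative control and baseline, so both gain and loss of signal count as activity.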

Assay [17] can be described thus: BSK_SAg_PBMCCytotoxicity: PBMC Cytotoxicity Assessment in the BioMAP Diversity Plus: SAg Assay (AID 2283093).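 Further: PBMC viability measured as Alamar Blue reduction fluorescence at 546/580 nm; fitted both ways against DMSO so a hit may be loss or gain of signal.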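 On AC50: PBMC superantigen activated with SEB plus TSST-1 one hour after compound addition.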 Particulars: primary human HUVEC with PBMC. In outline:
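Alamar Blue reduction (6 h, ex/em 546/580 nm) read after 90 h culture of PBMC pre-dosed 1 h then stimulated with SEB plus TSST-1, 20 ng/mL each. Gain or loss of signal fitted relative to DMSO.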

Read-out in assay [18]: Interleukin-8 (IL8), CXCL8 (gene 3576)
In words: BSK_SAg_IL8: BioMAP Diversity Plus: SAg Assay for Interleukin-8 (IL8) Biomarker Activity (AID 2283094). Particulars: primary human HUVEC with PBMC; actives raise or lower the signal. In outline:
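Primary human endothelial cells with PBMC, exposed 24 h; IL-8 determined by ELISA, analysed bidirectionally relative to DMSO.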

A short description of assay [19]: BSK_SAg_Proliferation: Cell Proliferation Assessment in the BioMAP Diversity Plus: SAg Assay (AID 2283095).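 Further: relative cell number as total protein by SRB absorbance in sub-confluent culture.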 The conditions noted are these: primary human HUVEC with PBMC. In outline: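 A human primary co-culture of umbilical vein endothelium and blood mononuclear cells receives compound; relative cell number is quantified at 96 h by SRB staining and 560 nm absorbance, with DMSO-referenced bidirectional curve fitting.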

Three compounds from PubChem BioAssay (EPA / NIEHS) can be followed below.

Activity calls are given as the source filed them. How the source made its calls: active means hit-call score of the fitted dose curve at least 0.9, where 1 is the maximum; inactive means score below 0.9.

Sequence of E-selectin (Homo sapiens) (P16581 whole entry, looked up): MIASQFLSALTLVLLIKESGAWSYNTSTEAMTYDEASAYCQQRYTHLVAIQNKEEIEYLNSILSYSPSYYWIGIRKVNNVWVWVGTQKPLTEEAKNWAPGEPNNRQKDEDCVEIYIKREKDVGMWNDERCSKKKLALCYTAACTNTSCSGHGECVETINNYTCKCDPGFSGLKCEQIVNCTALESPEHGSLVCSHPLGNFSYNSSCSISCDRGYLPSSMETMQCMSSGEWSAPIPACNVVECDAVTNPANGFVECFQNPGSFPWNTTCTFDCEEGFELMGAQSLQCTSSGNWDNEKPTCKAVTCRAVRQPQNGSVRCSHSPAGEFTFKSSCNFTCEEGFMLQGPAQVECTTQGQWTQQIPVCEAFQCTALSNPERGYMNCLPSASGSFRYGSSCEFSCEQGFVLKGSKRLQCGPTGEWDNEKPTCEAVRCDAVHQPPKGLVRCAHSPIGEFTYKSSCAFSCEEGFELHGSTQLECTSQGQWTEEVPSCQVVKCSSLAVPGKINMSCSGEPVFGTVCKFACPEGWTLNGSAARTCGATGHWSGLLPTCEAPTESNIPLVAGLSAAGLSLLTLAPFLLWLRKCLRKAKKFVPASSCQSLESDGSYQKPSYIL
Sequence of Tumor necrosis factor (Homo sapiens) (P01375 whole entry, looked up): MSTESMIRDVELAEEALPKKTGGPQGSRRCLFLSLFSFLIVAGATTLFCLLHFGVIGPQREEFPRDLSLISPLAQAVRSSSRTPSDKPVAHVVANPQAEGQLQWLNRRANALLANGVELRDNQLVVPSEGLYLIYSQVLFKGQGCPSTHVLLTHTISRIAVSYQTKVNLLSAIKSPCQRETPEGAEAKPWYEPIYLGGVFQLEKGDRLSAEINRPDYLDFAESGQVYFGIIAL

Turning to `C=C[Si](OC(C)=O)(OC(C)=O)OC(C)=O`, the outcome in [1] was “inactive”; with CD40, CD40 (gene 958) [2] it was “inactive”; in assay [3], “inactive”; in assay [4], “inactive”; in assay [5], “inactive”; in [6], “inactive”. Moreover, the outcome in assay [7], in [8], in assay [9], in assay [10], in [11] and in [12] was inactive. The outcome is “inactive” with CD38, CD38 (gene 952); “inactive” with CD40, CD40 (gene 958) [13]; “inactive” in assay [14]; “inactive” in [15]; “inactive” in [16]; “inactive” in [17]. The outcome in [18] and in assay [19] was inactive.

With `CCOc1nc(F)cc2nc(S(=O)(=O)Nc3c(Cl)cccc3C(=O)OC)nn12`, the outcome in assay [1] was “inactive”; with CD40, CD40 (gene 958) [2] it was “inactive”; in assay [3], “inactive”; in assay [4], “inactive”; in assay [5], “inactive”; in [6] it was “inactive”. Further, the outcome in assay [7], in [8], in assay [9], in assay [10], in assay [11] and in assay [12] was inactive. Further, the outcome with CD38, CD38 (gene 952) is “inactive”; with CD40, CD40 (gene 958) [13], “inactive”; in assay [14], “inactive”; in [15] it was “inactive”; in [16], “inactive”; in [17], “inactive”. Besides, the outcome in assay [18] and in [19] was inactive.

What is called AC50 is the concentration giving half of the maximal activity seen. `C#CC1(O)CC[C@H]2[C@@H]3CCC4=CCCC[C@@H]4[C@H]3CC[C@@]21C` (stereo not given in full): the AC50 in assay [1] is 35.1 µM (active); with CD40, CD40 (gene 958) [2], 20 µM (active); in assay [3], 30.3 µM (active); in assay [4], 35 µM (active); in [5], 20 µM (active); in [6] it was 29.6 µM (active). In addition, the AC50 in assay [7] is 35.7 µM (active); in assay [9], 29 µM (active); in assay [10] it was 31.2 µM (active); in [11] it was 33.3 µM (active); in assay [12], 29.9 µM (active); with CD38, CD38 (gene 952), 35.1 µM (active). Moreover, the AC50 with CD40, CD40 (gene 958) [13] was 30.2 µM (active); in assay [14] it was 31.8 µM (active); in assay [15] it was 35.9 µM (active); in [16], 31.8 µM (active); in assay [17], 20 µM (active); in assay [18], 20 µM (active). Also, in assay [19], the AC50 was 12.3 µM (active). The outcome in [8] was inactive.
